# Activity calls are given as the source filed them. How the source made its calls: active means hit-call score of the fitted dose curve at least 0.9, where 1 is the maximum; inactive means score below 0.9.
# Test: ATG_M_32_CIS: Attagene CIS-FACTORIAL HepG2 Assay for M32 Transcription Factor (Internal Marker) (AID 2282949);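 further: background control marker of the multiplexed CIS panel rather than a real target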
# Details: HepG2 Attagene cis-factorial M32 reporter, mRNA; actives raise or lower the signal
# Description: ATG_CIS is a cell-based, multiplexed-readout assay that uses HepG2, a human liver cell line, with measurements taken at 24 hours after chemical dosing in a 24-well plate.ATG_M_32_CIS is one of 52 assay component(s) measured or calculated from the ATG_CIS assay. It is designed to make measurements of mRNA induction, a form of inducible reporter, as detected with fluorescence intensity signals by Reverse transcription polymerase chain reaction (RT-PCR) and Capillary electrophoresis technology.Data from the assay component ATG_M_32_CIS was analyzed into 1 assay endpoint. This assay endpoint, ATG_M_32_CIS, was analyzed with bidirectional fitting relative to DMSO as the negative control and baseline of activity. Using a type of inducible reporter, measures of mRNA for gain or loss-of-signal activity can be used to understand the background control at the transcription factor-level as they relate to the gene . Furthermore, this assay endpoint can be referred to as a secondary readout, because this assay has produced multiple assay endpoints where this one serves a background control function. To generalize the intended target to other relatable targets, this assay endpoint is annotated to the background measurement intended target family, where the subfamily is internal marker.
# Human liver HepG2 cells are transiently transfected with multiple reporter transcription units (MRTUs) in 6-well plates using FuGene 6 reagent (Roche; 3 ml FuGene/1 mg DNA). The MRTU constructs are regulated by a cis-regulating element (promoter). […] A major difference between the CIS and TRANS system is that in CIS activities of endogenous TFs are measured, whereas the TRANS assay evaluates changes in activities of exogenous, chimeric NR-Gal4 proteins. […] At the end of 24 hour incubation, total RNA was isolated using TriZol reagent (Invitrogen). The isolated RNA is then reverse-transcribed using oligo(dT) primer and Mo-MLV reverse transcriptase (Invitrogen) with DNAse I (Ambion) treatment for 30 min. The one-tenth of the produced cDNA was amplified by PCR using Taq DNA polymerase (Invitrogen) and two reporter sequence-specific primers. The PCR products were fluorescently labeled by primer extension with 6-arboxyfluorescein (6-FAM) 5'-labeled reporter sequence-specific primer (2 min at 95 C, 20 s at 68 C and 10 min at 72 C) and these products were digested with 5U of HpaI (New England Biolabs) for 2h at 37 C. The fragments were purified using Qiaquick PCR columns (Qiagen), analyzed on an ABI 3130xL genetic analyzer (Applied Biosystems) with peak positions identified by using a set of X-rhodamine (ROX)-labeled MapMarker1000 molecular weight standards (BioVentures). The raw capillary electrophoresis data was processed using Attagraph software (Attagene).
SMILES,outcome,AC50
Nc1ncnc2nc[nH]c12,inactive,–
C=CC(=O)OCC(C)OCC(C)OCC(C)OC(=O)C=C (stereo not given),inactive,–
O=C(O)CCCC(=O)O,inactive,–
O=C(Oc1ccccc1)c1ccccc1O,inactive,–
CC(=O)c1ccccc1O,inactive,–
Oc1ccccc1Cc1ccccc1O,inactive,–
Cc1ccc(S(=O)(=O)N=C=O)cc1,inactive,–
CCCCOCCOCCOC(C)=O,inactive,–
C[N+](C)(C)CCCNS(=O)(=O)C(F)(F)C(F)(F)C(F)(F)C(F)(F)C(F)(F)C(F)(F)C(F)(F)C(F)(F)F,inactive,–
CCc1cccc(C)c1N(C(=O)CS(=O)(=O)O)C(C)COC (stereo not given),inactive,–
N#Cc1ccc(C(c2ccc(C#N)cc2)n2cncn2)cc1,inactive,–
NC(=O)Nc1ccccc1,inactive,–
CCCCC(CC)COS(=O)(=O)O (stereo not given),inactive,–
Cc1cc(C)c(C=O)c(C)c1,inactive,–
COC(=O)C=Cc1ccccc1,inactive,–
CCc1cccc(C)c1N,inactive,–
CCOC(=O)CC(=O)c1ccccc1,inactive,–
CCOc1ccc(NC(N)=O)cc1,inactive,–
CC(C)(c1ccccc1)c1ccc(Nc2ccc(C(C)(C)c3ccccc3)cc2)cc1,inactive,–
C=CC(=O)O[C@H]1C[C@@H]2CC[C@@]1(C)C2(C)C,–,150 µM (active)

SMILES,outcome,AC50
CCCC=C(C=O)CC,inactive,–
CC1CCC(C(C)(C)S)C(=O)C1 (stereo not given),inactive,–
CC1=CCC(C(C)C)C=C1 (stereo not given),inactive,–
CCCCCCCCCCCCC,inactive,–
O=C(O)CC(C(=O)O)S(=O)(=O)O (stereo not given),inactive,–
Oc1ccc(/C=C/c2cc(O)cc(O)c2)cc1,inactive,–
CC(C)c1cc(C(C)C)cc(C(C)C)c1,–,162 µM (active)
Cc1ccc(C)c(OCCCC(C)(C)C(=O)O)c1,inactive,–
C=C(C)C(=O)OCC(O)COc1ccc(C(C)(C)c2ccc(OCC(O)COC(=O)C(=C)C)cc2)cc1 (stereo not given),inactive,–
C=C(C)C(=O)OCCCCCCCCCCCC,inactive,–
Nc1cccc(N)n1,inactive,–
CC1CCC(=O)C1=O (stereo not given),inactive,–
CCCCOC(=O)C(C)CC (stereo not given),inactive,–
CC(=O)c1ccc(S(=O)(=O)NC(=O)NC2CCCCC2)cc1,inactive,–
CCCCC1C(=O)N(c2ccccc2)N(c2ccccc2)C1=O,inactive,–
CCOB(OCC)OCC,inactive,–
Nc1ccc(C(=O)OCCCOC(=O)c2ccc(N)cc2)cc1,inactive,–
CCOC(=O)OC(=O)OCC,inactive,–
CC(CCC(=O)O)(c1ccc(O)cc1)c1ccc(O)cc1,inactive,–
CCCCCCC=O,inactive,–

# Source: PubChem BioAssay (EPA / NIEHS)
